According to PubChem BioAssay (NCI):
Compounds without any hit were thinned out: in the full panel of roughly 83,000, 20% have a hit.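 Values shown are percent growth following 48 h exposure of cells in 96-well plates to a single concentration of compound; below 10 was considered active.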 Values without a mark were called inactive. The source made the active and inactive calls.

tested on: COLO 205 colon; assay: NCI-60 one-dose screen, 48 h (100 = growth as untreated, 0 = no growth, -100 = all killed); conditions: 10 µM

SMILES	growth
O=C(NO)c1ccc(Cn2ccc3c(Nc4ccccc4)ncnc32)cc1	-84.9% (active)
N#Cc1ccc(-c2nn(-c3ccc(C(=O)O)cc3)cc2CNc2cccc(Br)c2)cc1	117%
O=C(c1ccc(Cl)cc1)C1[C@H](c2ccccc2Br)[C@@H](c2ccccc2)NC12C(=O)Nc1ccccc12 (some centres not stated)	-42.4% (active)
CC1(C)CC[C@]2(C(=O)Nc3ccccc3)CC[C@]3(C)C(=CC[C@@H]4[C@@]5(C)CC[C@H](N)C(C)(C)[C@@H]5CC[C@]43C)[C@H]2C1	-36.4% (active)
CC(=C(c1ccc(OCCCN(C)C)cc1)c1ccc(OCCCN(C)C)cc1)c1ccccc1	-85.9% (active)
Cc1ccc(/C=C/C(=O)c2ccc(S(=O)(=O)NCCNc3nc(Nc4ccc(F)cc4)nc(N(C)C)n3)cc2)cc1	35.4%
COc1ccc(C(=O)Nc2sc3c(c2C#N)CCC(=O)C3)cc1C(F)(F)F	-89.1% (active)
COc1ccc2nc(Cl)c(-c3cc(-c4ccccc4)nc(=S)[nH]3)cc2c1	72.6%
Cc1ccc(-c2cc(C(=O)N=Nc3c(O)[nH]c4ccccc34)c3ccccc3n2)cc1	-5.04% (active)
C#Cc1ccc(S(=O)(=O)Nc2cccc(-c3csc(NC(C)=O)n3)c2)cc1	88.3%
CC(C)C1=C[C@@]23CC[C@@H]4[C@](C)(CCC[C@]4(C)C(=O)NCc4ccccc4)[C@H]2C[C@@H]1[C@H]1C(=O)CCC(=O)[C@H]13	103%
COc1ccc(C(=O)NC(=S)N2CCN(c3ncnc4c3cnn4-c3ccccc3)CC2)cc1	79.7%
C[C@H]1[C@H](C)CC[C@]2(COC(=O)CCC(=O)NCC#CCN3CCNCC3)CC[C@]3(C)C(=CC[C@@H]4[C@@]5(C)CCCNC(C)(C)[C@@H]5CC[C@]43C)[C@H]12	-76.9% (active)
CC[C@@]1(O)C(=O)OCc2c1cc1n(c2=O)Cc2c-1nc1cc(F)c(C)c3c1c2[C@@H](N)CC3	-81.6% (active)
Cc1cccc2cc(-c3cc(-c4ccccc4)nc(=S)[nH]3)c(Cl)nc12	123%
Cc1ccc(CNC(=O)Cc2ccc3c(c2)CN(C2CCC(=O)NC2=O)C3=O)cc1 (configuration not stated)	-12.5% (active)

SMILES	growth
CONC[C@]1(C)C=C2C(=O)[C@](C)(O)C3(CC3)C(C)=C2[C@H]1O	-79.1% (active)
CC1(C)CC[C@]2(C(=O)N3CCOCC3)CC[C@]3(C)C(=CC[C@@H]4[C@@]5(C)CC[C@H](NCO)C(C)(C)[C@@H]5CC[C@]43C)[C@H]2C1	-72.7% (active)
NS(=O)(=O)c1ccc(N=Nc2c(O)n(CC(=O)Nc3ccccc3Br)c3ccccc23)cc1	5.92% (active)
CNC(=O)c1cccc(N2CCc3c2ccc(NC(=O)Nc2ccc(N4CCN(C)CC4)c(C(F)(F)F)c2)c3F)c1	92.7%
O=C(NCCCCC(c1ccc(F)cc1)c1ccc(F)cc1)NCCCc1cccnc1	-12.1% (active)
CC(=O)Nc1ccc(-c2cn(-c3cccc(C(=O)Nc4ccc(Cl)c(C(F)(F)F)c4)c3)nn2)cn1	-40.9% (active)
CCCS(=O)(=O)c1oc(-c2ccc(F)cc2)nc1S(=O)(=O)c1ccc(F)cc1	-92.1% (active)
O=C(Cn1nc(-c2ccccc2)ccc1=O)NN1C(=O)c2ccccc2C1=O	131%
CC(=O)NCC1=C(C)C=C2C(=O)[C@](C)(O)C3(CC3)C(C)=C21	-81.4% (active)
CCN1CCN(Cc2ccc(C(=O)Nc3cccc(-c4cn(-c5ccc6oc(=O)ccc6c5)nn4)c3)cc2C(F)(F)F)CC1	48.1%
CCOP(=O)(OCC)O[C@H]1CCC(=O)[C@@H]2[C@H]1[C@H]1C[C@@H]3[C@@]4(C)CCCC(C)(C(=O)OC)[C@@H]4CC[C@@]23C=C1C(C)C (some centres not stated)	47.6%
O=C1Nc2ccc(F)cc2/C1=C/c1cccc(OCc2ccccn2)c1	98.8%
CC1=N/C(=C\c2ccc(N(C)C)cc2)C(=O)N1CCc1ccc(S(N)(=O)=O)cc1	113%
O=C(Nc1ccc(I)cc1F)c1cc(-c2ccc(F)cc2F)ccc1O	-35.6% (active)
C/C(=N\NC(N)=S)c1ccc(Nc2nc(SC(C)C)nc(-c3ccccc3)c2C#N)cc1	92.5%
COc1ccc2c(c1)N=C(C(=O)O)/C2=C/c1sc(Nc2ccc(O)cc2)nc1O	89.2%
